Source: PubChem BioAssay (Tox21)
Values joined by “and” are separate entries in the source; they are usually repeats but may differ in a detail not shown here. Equal entries are not always repeated. Records with an inconclusive call do not appear. Entries that show only a call come without a potency. Active and inactive are the calls of the source. Unless noted, calls follow the shape of the dose curve; as a rule, active = well fitted curve in the direction sought with a large enough effect in the repeat runs; inconclusive = weak or mixed curves; inactive = no such curve, though single readings can be large; an effect the other way counts as inactive or inconclusive.

Key:
[1] = qHTS assay to identify small molecule antagonists of the retinoid acid receptor (RAR) signaling pathway - cell viability counter screen (AID 1159551); also: nearly all actives have a fitted effect of over 35% in size
Summary of the method: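 In this counter screen, the RARE-luciferase line C3RL4 was exposed for 6 h at 37 C and 5% CO2 to compounds with retinol at 1 uM final. Cellular ATP, read by luminescence, served as the viability measure.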

[2] = qHTS assay to identify small molecule antagonists of the retinoic acid receptor (RAR) signaling pathway (AID 1159552; also: nearly all actives have a fitted effect of over 50% in size; also: potency is read from the fitted curve at half-maximal effect)
Summary of the method: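 RARE-luc C3RL4 cells; cpds + 1 uM (final) retinol, 6 hr, 37 C/5% CO2; luciferase reagent, 30 min RT, luminescence readout. Inhibitors of retinol-driven signal scored.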

[3] = qHTS assay to identify small molecule agonists of the retinoic acid receptor (RAR) signaling pathway (AID 1159553); conditions: C3RL4 RARE luciferase reporter, agonist, 6 h; activation: at 73.3 µM (top of the series) unless noted
Summary of the method: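 In this cell-based screen, 1,000 C3RL4 cells per well were cultured overnight, dosed with test chemicals in DMSO for 6 hr, and assessed for RARE luciferase luminescence.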

[4] = qHTS assay to identify small molecule antagonists of the estrogen related receptor (ERR) signaling pathway from Tox21 library - cell viability counter screen (AID 1224834); also: nearly all actives have a fitted effect of over 30% in size; also: potency is read from the fitted curve at half-maximal effect
Summary of the method: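 Counter screen run in ERR cells (2,000 cells/well): cells pre-incubated 6 h, then treated with compounds for 17.5 h at 37 C. Fluorescence was read 30 min after CellTiter-Fluor addition.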

[5] = biological target: Luciferin 4-monooxygenase (Photinus pyralis) (UniProt P08659); experiment: qHTS assay to identify small molecule inhibitors of firefly luciferase (AID 1224835); also: nearly all actives have a fitted effect of over 25% in size; also: potency is read from the fitted curve at half-maximal effect
Summary of the method: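 Biochemical qHTS: compounds run as interplate titrations against purified firefly enzyme, with D-luciferin and ATP each at its KM concentration. Light output recorded by CCD imaging.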

[6] = qHTS assay to identify small molecule agonists of the constitutive androstane receptor (CAR) signaling pathway - cell viability counter screen (AID 1224836); also: nearly all actives have a fitted effect of over 45% in size; also: potency is read from the fitted curve at half-maximal effect
Summary of the method: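 HepG2 cells stably carrying hCAR and a CYP2B6-2.2kb reporter were plated 4 h, then given compounds at 15 concentrations plus PK11195 (final 0.75 uM). After 23 h at 37 C, viability was read by CellTiter-Fluor fluorescence.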

[7] = qHTS assay to identify small molecule antagonists of the constitutive androstane receptor (CAR) signaling pathway - cell viability counter screen (AID 1224837); also: nearly all actives have a fitted effect of over 45% in size
Summary of the method: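 CITCO at 50 nM final was added alongside compounds (15 concentrations) to double-stable hCAR/CYP2B6-2.2kb HepG2 cells. Following 23 hr at 37 C, cell viability was quantified by CellTiter-Fluor fluorescence intensity.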

[8] = biological target: Nuclear receptor subfamily 1 group I member 3 (Homo sapiens) (UniProt Q14994); experiment: qHTS assay to identify small molecule antagonists of the constitutive androstane receptor (CAR) signaling pathway (AID 1224838); also: nearly all actives have a fitted effect of over 40% in size
Summary of the method: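 Inhibition of CITCO-driven (50 nM final) CYP2B6 reporter expression is measured in HepG2 cells stably carrying hCAR. Fifteen compound concentrations are applied for 24 h at 37 C, followed by luciferase luminescence.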

[9] = biological target: Nuclear receptor subfamily 1 group I member 3 (Homo sapiens) (UniProt Q14994); experiment: qHTS assay to identify small molecule agonists of the constitutive androstane receptor (CAR) signaling pathway (AID 1224839); also: nearly all actives have a fitted effect of over 15% in size
Summary of the method: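 HepG2 cells stably expressing hCAR and a CYP2B6-2.2kb luciferase reporter were treated with compounds at 15 concentrations plus 0.75 uM PK11195 (final) for 24 h at 37 C; luminescence was read after ONE-Glo addition.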

[10] = qHTS assay to identify small molecule antagonists of the estrogen related receptor signaling pathway with the pleiotropic PPARgamma coactivator (PGC) from Tox21 10K library - cell viability counter screen (AID 1224840; active = well fitted cell-killing curve with a large enough effect in the repeat runs, not every such curve was filed as active; also: nearly all actives have a fitted effect of over 40% in size)
Summary of the method: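 Readout: fluorescence intensity from CellTiter-Fluor after 30 min at 37 C/5% CO2. Preceded by 17.5 h treatment of PGC/ERR cells with DMSO-dissolved compounds, added 6 h post-seeding.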

[11] = qHTS assay to identify small molecule antagonists of the estrogen related receptor signaling pathway with the pleiotropic PPARgamma coactivator (PGC) from Tox21 10K library (AID 1224841; call rule not given here; also: actives are mostly falling curves and most rising ones were filed inactive; nearly all actives have a fitted effect of over 50% in size)
Summary of the method: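 One-Glo luminescence, measured after half an hour at room temperature, quantified reporter output of PGC/ERR cells. These had been plated at 2,000 per well, incubated 6 h, dosed with compounds in DMSO, then kept 18 h at 37 C.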

[12] = qHTS assay to identify small molecule agonists of the estrogen related receptor signaling pathway with the pleiotropic PPARgamma coactivator (PGC) from Tox21 10K library (AID 1224842); also: nearly all actives have a fitted effect of over 15% in size
Summary of the method: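 PGC/ERR reporter cell line, 2,000 cells per well, incubated 6 h at 37 C before 23 nL compound in DMSO was added. After 18 h at 37 C, One-Glo luminescence read following 30 min at room temperature.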

[13] = qHTS assay to identify small molecule agonists of the hypoxia (HIF-1) signaling pathway - cell viability counter screen (AID 1224844; calls by dose curve; also: nearly all actives have a fitted effect of over 50% in size; also: potency is read from the fitted curve at half-maximal effect)
Summary of the method: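 In this counter screen, HRE-bla ME-180 cell viability after 17 hrs of compound exposure at 37C was read by CellTiter-Glo luminescence, multiplexed with the beta-lactamase reporter measurement.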

[14] = biological target: Thyrotropin receptor (Homo sapiens) (UniProt P16473); experiment: qHTS assay to identify small molecule agonists of the thyroid stimulating hormone receptor (TSHR) signaling pathway (AID 1224843; calls by dose curve; also: nearly all actives have a fitted effect of over 45% in size)
Summary of the method: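 Agonist-mode screen: TSHR HEK293 cells received test chemicals for half an hour at room temperature, then HTRF cAMP detection reagents for one hour prior to fluorescence measurement. Each chemical ran as a 15-concentration series, triplicated.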

[15] = qHTS assay to identify small molecule antagonists of the estrogen related receptor (ERR) signaling pathway - cell viability counter screen (AID 1224818)
Summary of the method: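 Viability of ERR cells, CellTiter-Fluor fluorescence; 17.5 h compound exposure at 37 C, DMSO vehicle; 30 min reagent incubation at 37 C/5% CO2.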

[16] = qHTS assay to identify small molecule agonists of the estrogen related receptor (ERR) signaling pathway (AID 1224820)
Summary of the method: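 An ERR cell line provided by NTP was seeded at 2,000 cells per well and allowed to settle for 6 h before compounds in DMSO were added. After 18 h at 37 C, luciferase activity was measured by One-Glo luminescence.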

[17] = test system: estrogen-related receptor alpha (ERRalpha) with PGC-1alpha coactivator, human; experiment: qHTS assay to identify small molecule antagonists of the estrogen related receptor signaling pathway with the pleiotropic PPARgamma coactivator (PGC) (AID 1224821; calls by dose curve;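 also: lower luminescence signal means antagonism of PGC/ERR signalling; nearly all actives have a fitted effect of over 50% in size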)
Summary of the method: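 A PGC/ERR cell line supplied by NTP is seeded, allowed 6 h at 37 C, and treated with test compounds in DMSO for 18 h. Signal is then measured as luciferase luminescence using One-Glo.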

[18] = qHTS assay to identify small molecule antagonists of the estrogen related receptor signaling pathway with the pleiotropic PPARgamma coactivator (PGC) cell viability counter screen (AID 1224822)
Summary of the method: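 17.5 h compound treatment of PGC/ERR cells at 37 C; readout CellTiter-Fluor fluorescence; run alongside the PGC/ERR antagonist screen to flag cytotoxic compounds.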

[19] = qHTS assay to identify small molecule antagonists of the estrogen related receptor (ERR) signaling pathway (AID 1224819)
Summary of the method: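 Seed ERR cells 2,000/well; rest 6 h at 37 C/5% CO2; pin compounds in DMSO; incubate 18 h at 37 C; add One-Glo; wait 30 min at room temperature; measure luminescence.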

[20] = qHTS assay to identify small molecule agonists of the estrogen related receptor signaling pathway with the pleiotropic PPARgamma coactivator (PGC) (AID 1224823)
Summary of the method: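 Compounds dissolved in DMSO are added by pin tool to PGC/ERR cells that have settled for 6 h, and incubation continues 18 h at 37 C. Reporter output is measured as One-Glo luminescence.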

Sequence of Nuclear receptor subfamily 1 group I member 3 (Homo sapiens) (Q14994 whole entry, looked up): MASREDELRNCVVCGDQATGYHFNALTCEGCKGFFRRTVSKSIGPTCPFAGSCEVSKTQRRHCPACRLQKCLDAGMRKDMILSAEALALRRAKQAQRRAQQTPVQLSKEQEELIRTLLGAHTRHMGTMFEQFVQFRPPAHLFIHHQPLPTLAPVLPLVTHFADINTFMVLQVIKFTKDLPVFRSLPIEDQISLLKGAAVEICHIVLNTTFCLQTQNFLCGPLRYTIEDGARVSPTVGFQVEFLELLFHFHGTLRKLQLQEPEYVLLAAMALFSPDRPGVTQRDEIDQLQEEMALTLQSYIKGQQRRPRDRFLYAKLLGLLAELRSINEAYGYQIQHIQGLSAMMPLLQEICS
Sequence of Luciferin 4-monooxygenase (Photinus pyralis) (P08659 whole entry, looked up): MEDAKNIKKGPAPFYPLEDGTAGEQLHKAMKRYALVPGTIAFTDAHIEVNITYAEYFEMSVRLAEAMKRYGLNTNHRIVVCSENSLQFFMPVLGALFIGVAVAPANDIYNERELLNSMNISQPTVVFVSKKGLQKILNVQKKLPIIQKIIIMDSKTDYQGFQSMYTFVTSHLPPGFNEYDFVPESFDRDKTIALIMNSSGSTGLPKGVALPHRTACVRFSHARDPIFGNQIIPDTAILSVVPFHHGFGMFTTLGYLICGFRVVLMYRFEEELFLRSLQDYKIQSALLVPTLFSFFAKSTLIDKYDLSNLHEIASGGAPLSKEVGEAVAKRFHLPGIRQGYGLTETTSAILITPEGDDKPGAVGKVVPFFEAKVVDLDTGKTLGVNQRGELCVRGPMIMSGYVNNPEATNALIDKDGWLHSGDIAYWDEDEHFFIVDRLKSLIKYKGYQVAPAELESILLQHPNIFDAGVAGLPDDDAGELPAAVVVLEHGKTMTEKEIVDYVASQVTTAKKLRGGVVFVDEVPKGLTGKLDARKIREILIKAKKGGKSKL
Sequence of Thyrotropin receptor (Homo sapiens) (P16473 whole entry, looked up): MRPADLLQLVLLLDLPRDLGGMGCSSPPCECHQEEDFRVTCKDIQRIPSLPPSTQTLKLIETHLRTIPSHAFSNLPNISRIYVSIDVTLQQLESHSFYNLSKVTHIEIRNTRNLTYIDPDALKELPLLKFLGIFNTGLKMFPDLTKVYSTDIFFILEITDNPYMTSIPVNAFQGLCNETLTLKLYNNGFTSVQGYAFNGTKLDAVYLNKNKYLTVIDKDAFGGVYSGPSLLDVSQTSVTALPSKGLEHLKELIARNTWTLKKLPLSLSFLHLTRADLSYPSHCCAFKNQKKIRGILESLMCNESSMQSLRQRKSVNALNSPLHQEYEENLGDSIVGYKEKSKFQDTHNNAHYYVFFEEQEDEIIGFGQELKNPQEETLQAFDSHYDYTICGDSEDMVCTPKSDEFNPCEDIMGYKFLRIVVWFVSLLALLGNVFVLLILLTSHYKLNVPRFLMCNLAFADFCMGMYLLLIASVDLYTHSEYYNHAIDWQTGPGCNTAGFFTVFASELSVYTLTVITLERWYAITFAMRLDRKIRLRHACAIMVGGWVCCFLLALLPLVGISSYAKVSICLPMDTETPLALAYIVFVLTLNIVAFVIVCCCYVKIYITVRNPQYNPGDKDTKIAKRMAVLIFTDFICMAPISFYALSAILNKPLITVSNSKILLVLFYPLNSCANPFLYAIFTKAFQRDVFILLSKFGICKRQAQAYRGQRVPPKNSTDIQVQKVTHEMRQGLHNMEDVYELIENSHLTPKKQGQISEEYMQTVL

Compound	Potency [1]	Potency [2]	Potency [3]	Potency [4]	Potency [5]	Potency [6]	Potency [7]	Potency [8]	Potency [9]	Potency [10]	Potency [11]	Potency [12]	Potency [13]	Potency [14]	outcome [15]	outcome [16]	Potency [17]	Potency [18]	Potency [19]	outcome [20]
Cc1cc(C)cc(O)c1	inactive	inactive	inactive	inactive	inactive	inactive	inactive	inactive	inactive	inactive	inactive	inactive	inactive	–	–	–	–	–	–	–
O=Cc1ccc(CO)o1	inactive	inactive	–	inactive	inactive	inactive	inactive	inactive	inactive	inactive	inactive	inactive	inactive	–	–	–	–	–	–	–
Cc1cccc(C)c1[N+](=O)[O-]	inactive	inactive	inactive	inactive	inactive	inactive	inactive	–	–	inactive	–	–	inactive	inactive	–	–	–	–	–	–
O=C1CCCCCCCCCCC1	inactive	inactive	inactive	inactive	–	inactive	inactive	inactive	inactive	inactive	–	–	inactive	–	–	–	–	–	–	–
COc1ccc([C@@H]2CC(=O)c3c(O)cc(O[C@@H]4O[C@H](CO[C@@H]5O[C@@H](C)[C@H](O)[C@@H](O)[C@H]5O)[C@@H](O)[C@H](O)[C@H]4O)cc3O2)cc1OC	inactive	inactive	inactive	inactive	–	inactive	inactive	inactive	inactive	inactive	–	–	inactive	–	–	–	–	–	–	–
Nc1nc(N)c2nc(-c3ccccc3)c(N)nc2n1	inactive	inactive	–	inactive	40.4 µM (active) and 39.9 µM (active)	inactive	inactive	inactive	inactive	inactive	inactive	inactive	inactive	–	inactive	inactive	inactive	inactive	–	–
CC(CN1c2ccccc2Sc2ccccc21)N(C)C (configuration not stated)	inactive	27.6 µM (active) and 48.6 µM (active) and 26.6 µM (active)	–	69.3 µM (active) and 61.1 µM (active)	inactive	54.5 µM (active)	–	inactive	inactive	–	inactive	inactive	39.3 µM (active)	inactive	inactive	inactive	inactive	inactive	inactive	inactive
Cc1ccc(C)c(S(=O)(=O)O)c1	inactive	inactive	inactive	inactive	–	inactive	inactive	inactive	inactive	inactive	–	–	inactive	inactive	–	–	–	–	–	–
CO[Si](CCCNCCN)(OC)OC	inactive	inactive	inactive	inactive	inactive	inactive	inactive	–	–	inactive	–	–	inactive	inactive	–	–	–	–	–	–
COc1c(Cl)ccc(Cl)c1C(=O)O	inactive	inactive	inactive	inactive	–	inactive	inactive	inactive	inactive	inactive	–	–	inactive	inactive	–	–	–	–	–	–
O=c1n(CCCN2CCN(c3cccc(Cl)c3)CC2)nc2ccccn12	inactive	inactive	–	inactive	–	inactive	inactive	inactive	inactive	inactive	–	–	inactive	inactive	inactive	inactive	–	inactive	inactive	–
OC[C@H]1O[C@@H](Oc2ccc(O)cc2)[C@H](O)[C@@H](O)[C@@H]1O	inactive	inactive	inactive	inactive	inactive	inactive	inactive	–	–	inactive	inactive	inactive	inactive	inactive	–	–	–	–	–	–
Cc1cc(C)c(O)c(C)c1	inactive	inactive	–	inactive	inactive	inactive	inactive	inactive	inactive	inactive	inactive	inactive	inactive	–	–	–	–	–	–	–
CCCCCCC(=O)O	inactive	inactive	inactive	inactive	–	inactive	inactive	inactive	inactive	inactive	inactive	inactive	inactive	inactive	–	–	–	–	–	–
NC1CCCCC1N (configuration not stated)	inactive	inactive	inactive	inactive	–	inactive	inactive	inactive	inactive	inactive	inactive	inactive	inactive	–	–	–	–	–	–	–
C=CC(C)(C)C	inactive	inactive	inactive	inactive	–	inactive	inactive	inactive	inactive	inactive	inactive	inactive	inactive	inactive	–	–	–	–	–	–
C=C(C)CC(C)(C)C	inactive	inactive	inactive	inactive	inactive	inactive	inactive	–	–	inactive	–	–	inactive	inactive	–	–	–	–	–	–
CCOC(=O)c1ccc(O)cc1	inactive	inactive	–	inactive	inactive	inactive	inactive	inactive	inactive	inactive	–	–	inactive	inactive	–	–	–	–	–	–
CCCCCC(C)=O	inactive	inactive	–	inactive	inactive	inactive	inactive	inactive	inactive	inactive	inactive	inactive	inactive	–	–	–	–	–	–	–
O=C1OC(=O)c2c(Cl)c(Cl)c(Cl)c(Cl)c21	inactive	inactive	inactive	inactive	–	inactive	inactive	inactive	inactive	inactive	inactive	inactive	inactive	inactive	–	–	–	–	–	–
